Out of some 360,000 compounds screened, about 9,100 (2.5%) were called active. About 4% were inconclusive and are not listed. What follows is part of a selection rich in actives, with near analogues and random picks from the rest. Unmarked numbers belong to inactive results. No stated cut-off is given here; in the data, active means max response below about -50%; inconclusive means no clear call, values can overlap the other calls; inactive means above that.
On the % scale 0 is the no-effect control and ±100 the full control effect.

Sequence of D(3) dopamine receptor (Homo sapiens) (P35462 whole entry, looked up): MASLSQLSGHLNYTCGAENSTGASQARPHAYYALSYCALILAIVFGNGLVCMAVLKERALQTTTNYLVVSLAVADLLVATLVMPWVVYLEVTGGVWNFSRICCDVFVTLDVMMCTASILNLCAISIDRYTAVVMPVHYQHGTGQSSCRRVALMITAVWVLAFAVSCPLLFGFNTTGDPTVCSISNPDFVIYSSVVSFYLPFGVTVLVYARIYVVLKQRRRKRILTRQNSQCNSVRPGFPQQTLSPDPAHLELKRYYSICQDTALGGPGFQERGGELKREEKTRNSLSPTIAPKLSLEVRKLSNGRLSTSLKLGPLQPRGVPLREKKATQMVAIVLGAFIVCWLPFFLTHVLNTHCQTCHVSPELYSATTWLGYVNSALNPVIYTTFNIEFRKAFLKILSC

This test addresses D(3) dopamine receptor (Homo sapiens) (UniProt P35462). The test can be described thus: qHTS of D3 Dopamine Receptor Antagonist: qHTS. The note with it: D3R cells, DiscoveRx beta-arrestin luminescence, antagonist mode; hits give low values. The method, boiled down:
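Cells plated overnight at 1500 cells/well, then exposed to library compounds with dopamine controls for 90 minutes at 37 degrees C. DiscoveRx reagent added for 30–60 minutes at room temperature; luminescence read, quantitative HTS format.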
Regarding `CCc1cc(C(=O)c2ccc(OC)cc2)c(NC(=O)CN2CCN(C)CC2)s1`, the max response, negative = inhibition was -7.92%. Regarding `COc1ccc(CN2CC(C(=O)NCCN3CCN(c4ccccc4F)CC3)CC2=O)cc1` (stereo unspecified), the max response, negative = inhibition is -22.6%. Under `CCc1cccc(C)c1NC(=O)COC(=O)Cc1ccsc1` stands -57.7% (active); under `COc1ccc(OC)c(C(c2nnnn2C(C)(C)C)N2CCc3ccccc3C2)c1` (stereo unspecified), -1.6%. The figure for `Cc1ccc(Cn2cc(CN3CC(N4CCN(C)CC4)CS3(=O)=O)nn2)cc1` (stereo unspecified) is -6.65%; for `CCOC(=O)C(=CNc1cccc(C)n1)C(=O)OCC` it is -3.11%; for `CCOc1ccc(NC(=O)N2CC=C(n3c(=O)[nH]c4ccccc43)CC2)cc1` it is -51.2% (active).

For the compound `C[C@@H]1CN([C@@H](C)CO)C(=O)c2c(c3ccccc3n2C)-c2ccccc2CO[C@H]1CN(C)C(=O)C1CC1`, the max response, negative = inhibition is 5.32%.

Regarding `CCCCOCCCNC(=O)c1ccccc1OCC`, the max response, negative = inhibition is -16.2%.

Consider `COc1cccc(/C=C/C(=O)Nc2ccc3c(c2)OCCO3)c1`, for which the max response, negative = inhibition was -6.81%. Under `COc1ccc(-n2nnc3c(=O)n(CC(=O)N4CCC(Cc5ccccc5)CC4)cnc32)cc1` stands -29.9%; under `Cc1ccc2[nH]c(=O)c(CN3CCCCC3)c(-c3ccccc3)c2c1`, 16.1%; under `Brc1ccc(CN2CC[C@H]3C=CCc4cccc(c43)C2)cc1`, -107% (active). Under `COc1ccc(CCNC(=O)Nc2ccc3c(c2)c(=O)n(C)n3C)cc1OC` stands 6.66%.

Regarding `Nc1cc(OC(=O)c2ccccc2Br)nn1S(=O)(=O)c1ccccc1`, the max response, negative = inhibition is -73.2% (active). Under `CCOCCCNCc1ccc(OCc2ccc(F)cc2)c(OC)c1` stands 13.1%. Under `CCCc1c(C)nc2scc(-c3ccc(Cl)cc3)n2c1=O` stands 3.72%; under `Cc1ccnc(SC2CC(=O)N(c3ccccc3)C2=O)n1` (stereo unspecified), -15.3%.

On to `Cc1ccc([C@H]2N[C@]3(CCCN(CC4CCCCC4)C3=O)[C@H]3C(=O)N(Cc4ccccc4)C(=O)[C@@H]23)cc1`, for which the max response, negative = inhibition was 0.653%. Under `COc1ccc(S(=O)(=O)N2CCC(C(=O)NCCC(=O)Nc3ccccc3OC)CC2)cc1` stands 23.8%; under `O=C(CSc1nnc(-c2ccco2)n1-c1ccccc1)NCCc1ccccc1`, -54.3% (active). The figure for `O=C(COC(=O)/C=C/c1ccc(Cl)cc1)NC1CCS(=O)(=O)C1` (stereo unspecified) is -20.8%; for `CCOc1ccc(CN2CCN(CCCc3ccccc3)C(CCO)C2)cc1` (stereo unspecified) it is -25.6%. Regarding `COc1ccc(C(C(=O)Nc2c(C)cccc2C)N2CCN(c3ccc(C)cc3)CC2)cc1` (stereo unspecified), the max response, negative = inhibition is 11.5%. Under `COc1ccc(C(=O)NC(=O)CSc2nnc(-c3ccco3)n2-c2ccccc2)cc1` stands -3.83%; under `OCCN1CCN(C(=S)c2ccc(-c3ccccc3)cc2)CC1`, -6.47%; under `C[C@@H]1CN([C@@H](C)CO)C(=O)c2cc(Br)cnc2O[C@@H]1CN(C)C(=O)C1CCCCC1`, 22.5%. The figure for `Cc1c(C(=O)OC(C)C)sc(NC(=O)c2cccnc2)c1C#N` is -61.4% (active). As for `Cc1ccc(NC(=S)N(CCN(C)C)Cc2cccs2)cc1C`, the max response, negative = inhibition was -25.3%.

Take `CCCCC/C=C/C1=CC(=O)C[C@H](c2ccc(Cl)cc2)C1`: the max response, negative = inhibition was 8.93%. Under `CCc1ccc2c(c1)C1(NN=C(c3ccccc3)S1)C(=O)N2` (stereo unspecified) stands -60.6% (active); under `COc1cc(C(O)c2nc(-c3cccc(C(=O)O)c3)cs2)ccc1F` (stereo unspecified), 5.94%; under `COc1ccc(C(=O)C(OP(=O)(OC)OC)c2ccccc2OC)cc1` (stereo unspecified), 2.58%.

Take `CC(=O)Nc1ccc(NC(=O)CCCNC(=O)c2ccc(Cl)cc2)cc1`: the max response, negative = inhibition is -16.5%. The figure for `CC(C)C[C@@H]1COc2cc(N3CCC[C@@H]3CO)ccc2S(=O)(=O)N1` is 18.9%; for `COC(=O)[C@]12CCCCC=C1N(Cc1ccco1)C(=O)[C@H](CC(=O)NCC1CCCCC1)C2` it is -0.188%. Under `O=C(NC1CCN(Cc2ccccc2)CC1)c1cc(Br)c(Br)[nH]1` stands -86.7% (active). Under `COc1ccc(-c2cc(NC(C)=O)c3ncc(-c4cc(OC)c(OC)c(OC)c4)n3c2)cn1` stands 30.1%.

`CCOC(=O)C1CCCN(C(=O)c2cccc3ccccc23)CC1` (stereo unspecified): the max response, negative = inhibition is 15.1%. The figure for `O=C(CN1CCC(O)(c2ccccc2)CC1)Nc1ccc2c(c1)OCCO2` is -57.9% (active). Under `COc1cccc(C(O)c2ncc(-c3ccc4ccccc4c3)[nH]2)c1` (stereo unspecified) stands 38.7%; under `CCCCCCN1C[C@@H](O)[C@H](n2cc(COC(=O)c3ccccc3)nn2)C[C@@H]1c1ccc(Cl)cc1`, 3.45%; under `CC(C)N1C(=O)c2ccccc2NC(=O)C1C(=O)NCc1cccs1` (stereo unspecified), -19.3%. `Cc1cccc(N(C(=O)Cn2nnc(-c3ccc(C)o3)n2)C(C(=O)NC2CCCC2)c2ccncc2)c1` (stereo unspecified): the max response, negative = inhibition was 12.8%. Consider `CCCCNC(=O)OC1CC2CC1[C@H]1CCCCN1C2=O` (stereo partly specified), for which the max response, negative = inhibition is 2.26%.

As to `O=C(/C=C/[C@H]1O[C@@H](n2cnc3c(NC(=O)c4ccccc4)ncnc32)[C@H](O)[C@@H]1O)NCc1ccccc1`, the max response, negative = inhibition was 0%.

Source of the values: PubChem BioAssay AID652054 (National Center for Advancing Translational Sciences (NCATS), 2013).
